Records with an inconclusive call do not appear. Calls of active or inactive are those of the source. Calls follow the shape of the dose curve; as a rule, active = well fitted inhibition curve with a large enough effect; inconclusive = small, poorly fitted or top-dose-only effect; inactive = flat fitted curve, though single readings scatter.
Experiments:
CP260 = experiment: qHTS profiling for inhibitors of Plasmodium falciparum proliferation (AID 504749); also: nearly all actives have a fitted effect of over 60% in size; conditions: P. falciparum in erythrocytes, SYBR Green DNA, 72 h; series mostly up to 28.7 µM
Method in brief: (§1)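 Each compound contacts P. falciparum-infected red blood cells for 72 h at 37 C; lysis buffer (Tris, EDTA, saponin, Triton X, SYBR Green I) is added and fluorescence measured next morning; values normalized to controls.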

CP262 = experiment: as above; conditions: P. falciparum in erythrocytes, SYBR Green DNA, 72 h; series mostly up to 28.7 µM
Method in brief: as §1

CP265 = experiment: as above; conditions: P. falciparum in erythrocytes, SYBR Green DNA, 72 h; series mostly up to 28.7 µM
Method in brief: as §1

CP266 = experiment: as above; conditions: P. falciparum in erythrocytes, SYBR Green DNA, 72 h; series mostly up to 28.7 µM
Method in brief: as §1

CP268 = experiment: as above; conditions: P. falciparum in erythrocytes, SYBR Green DNA, 72 h; series mostly up to 28.7 µM
Method in brief: as §1

CP269 = experiment: as above; conditions: P. falciparum in erythrocytes, SYBR Green DNA, 72 h; series mostly up to 28.7 µM
Method in brief: as §1

CP286 = experiment: as above; conditions: P. falciparum in erythrocytes, SYBR Green DNA, 72 h; series mostly up to 28.7 µM
Method in brief: as §1

CP291 = experiment: as above; conditions: P. falciparum in erythrocytes, SYBR Green DNA, 72 h; series mostly up to 28.7 µM
Method in brief: as §1

CP297 = experiment: as above; conditions: P. falciparum in erythrocytes, SYBR Green DNA, 72 h; series mostly up to 28.7 µM
Method in brief: as §1

CP305 = experiment: as above; conditions: P. falciparum in erythrocytes, SYBR Green DNA, 72 h; series mostly up to 28.7 µM
Method in brief: as §1

CP315 = experiment: as above; conditions: P. falciparum in erythrocytes, SYBR Green DNA, 72 h; series mostly up to 28.7 µM
Method in brief: as §1

CP325 = experiment: as above; conditions: P. falciparum in erythrocytes, SYBR Green DNA, 72 h; series mostly up to 28.7 µM
Method in brief: as §1

CP329 = experiment: as above; conditions: P. falciparum in erythrocytes, SYBR Green DNA, 72 h; series mostly up to 28.7 µM
Method in brief: as §1

CP335 = experiment: as above; conditions: P. falciparum in erythrocytes, SYBR Green DNA, 72 h; series mostly up to 28.7 µM
Method in brief: as §1

DFO2036 = experiment: as above; conditions: P. falciparum in erythrocytes, SYBR Green DNA, 72 h; series mostly up to 28.7 µM
Method in brief: as §1

DIV14 = experiment: as above; conditions: P. falciparum in erythrocytes, SYBR Green DNA, 72 h; series mostly up to 28.7 µM
Method in brief: as §1

DIV17 = experiment: as above; conditions: P. falciparum in erythrocytes, SYBR Green DNA, 72 h; series mostly up to 28.7 µM
Method in brief: as §1

DIV30 = experiment: as above; conditions: P. falciparum in erythrocytes, SYBR Green DNA, 72 h; series mostly up to 28.7 µM
Method in brief: as §1

Dd2 = experiment: as above; conditions: P. falciparum in erythrocytes, SYBR Green DNA, 72 h; series mostly up to 28.7 µM
Method in brief: as §1

ECU = experiment: as above; conditions: P. falciparum in erythrocytes, SYBR Green DNA, 72 h; series mostly up to 28.7 µM
Method in brief: as §1

FAB9 = experiment: as above; conditions: P. falciparum in erythrocytes, SYBR Green DNA, 72 h; series mostly up to 28.7 µM
Method in brief: as §1

GB4 = experiment: as above; conditions: P. falciparum in erythrocytes, SYBR Green DNA, 72 h; series mostly up to 28.7 µM
Method in brief: as §1

HB3 = experiment: as above; conditions: P. falciparum in erythrocytes, SYBR Green DNA, 72 h; series mostly up to 28.7 µM
Method in brief: as §1

ICS = experiment: as above; conditions: P. falciparum in erythrocytes, SYBR Green DNA, 72 h; series mostly up to 28.7 µM
Method in brief: as §1

JCK = experiment: as above; conditions: P. falciparum in erythrocytes, SYBR Green DNA, 72 h; series mostly up to 28.7 µM
Method in brief: as §1

N140 = experiment: as above; conditions: P. falciparum in erythrocytes, SYBR Green DNA, 72 h; series mostly up to 28.7 µM
Method in brief: as §1

P93_24 = experiment: as above; conditions: P. falciparum in erythrocytes, SYBR Green DNA, 72 h; series mostly up to 28.7 µM
Method in brief: as §1

P94_40 = experiment: as above; conditions: P. falciparum in erythrocytes, SYBR Green DNA, 72 h; series mostly up to 28.7 µM
Method in brief: as §1

PAD = experiment: as above; conditions: P. falciparum in erythrocytes, SYBR Green DNA, 72 h; series mostly up to 28.7 µM
Method in brief: as §1

PC15 = experiment: as above; conditions: P. falciparum in erythrocytes, SYBR Green DNA, 72 h; series mostly up to 28.7 µM
Method in brief: as §1

PC26 = experiment: as above; conditions: P. falciparum in erythrocytes, SYBR Green DNA, 72 h; series mostly up to 28.7 µM
Method in brief: as §1

PC49 = experiment: as above; conditions: P. falciparum in erythrocytes, SYBR Green DNA, 72 h; series mostly up to 28.7 µM
Method in brief: as §1

SC27B = experiment: as above; conditions: P. falciparum in erythrocytes, SYBR Green DNA, 72 h; series mostly up to 28.7 µM
Method in brief: as §1

TAB109 = experiment: as above; conditions: P. falciparum in erythrocytes, SYBR Green DNA, 72 h; series mostly up to 28.7 µM
Method in brief: as §1

TAB113 = experiment: as above; conditions: P. falciparum in erythrocytes, SYBR Green DNA, 72 h; series mostly up to 28.7 µM
Method in brief: as §1

TAB165 = experiment: as above; conditions: P. falciparum in erythrocytes, SYBR Green DNA, 72 h; series mostly up to 28.7 µM
Method in brief: as §1

W2 = experiment: as above; conditions: P. falciparum in erythrocytes, SYBR Green DNA, 72 h; series mostly up to 28.7 µM
Method in brief: as §1

astro = experiment: Drug repurposing screens with cells derived from glioblastoma tumor samples (AID 1345199); conditions: viability, ATP luminescence, 48 h; series mostly up to 45.9 µM; also: nearly all actives have a fitted effect of over 40% in size
Method in brief: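 Primary testing used CD133+ neurospheres from four GBM patients, seven concentrations, 48 h exposure and ATP-based viability; confirmation added three slower-growing patient lines.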

Measured: Potency
Potency is read from the fitted curve at half-maximal effect.

CCCCCCCCCC[N+](C)(C)CCCCCCCCCC
active: CP260 3.98 µM | CP262 5.36 µM | CP265 5.01 µM | CP266 6.75 µM | CP268 6.01 µM | CP269 4.78 µM | CP286 2.51 µM | CP291 5.36 µM | CP297 6.75 µM | CP305 5.36 µM | CP315 16.9 µM | CP325 5.36 µM | CP329 6.75 µM | CP335 6.75 µM | DFO2036 5.01 µM | DIV14 3.01 µM | DIV17 3.01 µM | DIV30 8.49 µM | Dd2 8.91 µM | ECU 5.01 µM | FAB9 5.01 µM | GB4 3.38 µM | HB3 7.94 µM | ICS 2 µM | JCK 10 µM | N140 7.08 µM | P93_24 5.01 µM | P94_40 6.31 µM | PAD 8.91 µM | PC15 3.55 µM | PC26 5.36 µM | PC49 10 µM | SC27B 5.01 µM | TAB109 6.31 µM | TAB113 5.01 µM | TAB165 7.08 µM | W2 1.51 µM | astro 4.47 µM

Reference: PubChem BioAssay (NCATS)
